Bioassay records as filed in PubChem.
D1 ag: agonists of human D1 dopamine receptor; P21728; HEK293 T-REx D1 cells, calcium flux, agonist mode; activation, % at 2 µM; actives 1% (n = 360,000); AID 504660; also: 0% is about no effect
Target sequence (P21728 whole entry, looked up): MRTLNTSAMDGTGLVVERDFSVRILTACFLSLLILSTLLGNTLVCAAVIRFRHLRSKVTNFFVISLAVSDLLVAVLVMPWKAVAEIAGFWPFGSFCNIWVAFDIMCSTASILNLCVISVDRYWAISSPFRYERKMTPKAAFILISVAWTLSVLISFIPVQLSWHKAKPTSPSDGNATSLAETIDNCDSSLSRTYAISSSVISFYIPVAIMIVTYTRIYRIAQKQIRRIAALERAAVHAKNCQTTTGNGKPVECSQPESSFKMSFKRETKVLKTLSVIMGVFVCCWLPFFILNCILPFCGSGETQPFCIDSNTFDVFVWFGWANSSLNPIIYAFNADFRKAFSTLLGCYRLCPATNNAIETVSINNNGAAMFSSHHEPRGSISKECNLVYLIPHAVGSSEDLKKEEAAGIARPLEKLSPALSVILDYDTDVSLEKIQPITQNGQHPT
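Tetracycline-induced HEK293 TREx D1 cells, force-coupled to calcium signalling, were dye-loaded with a no-wash calcium kit. Compound was pin-added after a 10 s baseline. Fluorescence was read kinetically at 1 cycle/s for 180 s, with calcium rises flagged as agonism.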
D1 potentiator: potentiators of human D1 dopamine receptor; P21728; HEK293 TREx D1 cells, calcium flux, dopamine EC20 potentiation; potentiation, % at 10 µM; actives 0.036% (n = 360,000); AID 504651; in the data active = potentiation above about 30%; also: 0% is about no effect
D1 antag: antagonists of human D1 dopamine receptor | P21728 | HEK293 TREx D1 cells, calcium flux, dopamine EC80; active compounds read low | activity change, negative = inhibition, % at 10 µM | actives 3.2% (n = 360,000) | AID 504652; in the data active = activity change below about -30%; also: % is scaled to controls: 0 for no effect and ±100 for the full control effect
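Antagonism measured as reduced calcium response to an EC80 dopamine addition following 180 s compound pre-read; cells were inducible HEK293 Trex D1 plated overnight at 30 C, read kinetically at 1 cycle/sec.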
TRHR PAM: allosteric enhancers of human TRH receptor; P34981; TRHR cells, fluo-8 calcium fluorescence, EC20 TRH enhancement; enhancement, % at 2 µM; actives 0.66% (n = 360,000); in the data active = enhancement above about 30%; also: 0% is about no effect
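TRHR-expressing cells loaded with fluo-8 calcium dye were read kinetically (ex 480/em 530) during compound addition, then stimulated with an EC20 of TRH (10 nM final). Enhancement of the Gq-mediated intracellular calcium response was scored.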
TRHR agonist: activates the human TRH receptor; P34981; TRHR cells, calcium flux fluo-8, FDSS agonist mode; activation, % at 2 µM; actives 0.18% (n = 360,000); AID 493084; also: 0% is about no effect
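Read-out: compound-evoked intracellular calcium rise in TRHR cells, fluo-8 dye, kinetic FDSS fluorescence at 1 s/cycle following a 10-cycle baseline. Cells cultured overnight before dye loading (30 min–1.5 h, RT).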
* hit, by the source's call; . = no result given. Sampled rows, rich in hits. Any-hit rate of the full collection: about 4.6%. Rule as the data show it, unless noted: active = activation above about 30%; inactive = the rest.

SMILES | D1 ag | D1 potentiator | D1 antag | TRHR PAM | TRHR agonist
CCOc1ccc(-c2c(C(=O)N/N=C/c3ccc(OC(C)C)cc3)nnn2-c2nonc2N)cc1 | 19 | 6 | 43 | -7 | 0
CN(C(=O)c1ccc(NC(=O)Cc2cccc(NC(=O)C3CCCN(C(=O)CCc4ccccc4)C3)c2)cc1)C1CCCC1 (configuration not stated) | 4 | 2 | 6 | -1 | 1
COc1ccc(Cn2ccnc2SCC(=O)Nc2ccccc2OC)cc1 | 8 | -3 | -8 | -6 | 0
Cc1cccc(-n2c(Cc3ccccc3)n[nH]c2=S)c1 | 1 | -5 | -40* | -10 | 0
CCCCNC(=O)c1sc2ncccc2c1-n1cccc1 | 0 | -2 | -3 | 4 | 0
CC(C)Oc1cccc(C(=O)Nc2ccc(N3CCN(C)CC3)cc2)c1 | -1 | -11 | -57* | 7 | 0
N#C/C(=C\c1cccs1)Sc1nc2ccccc2s1 | 8 | -7 | -35* | -6 | 2
Cc1ccc(NC(=O)c2cc(S(=O)(=O)N3CCc4ccccc43)cn2C)cc1C | 7 | -8 | -45* | -2 | 0
COc1ccc(NC(=O)CN2C(=O)NC3(CCCCC3C)C2=O)cc1OC (configuration not stated) | 3 | -5 | -9 | -3 | 3
Cc1ccc(C(=O)c2sc(Nc3ccccc3)c(C#N)c2N)cc1 | 2 | -5 | 11 | 7 | 1
CN(C)CCC=C1c2ccccc2CCc2ccccc21 | 11 | -5 | -67* | 1 | 0
CC(=O)n1c(C=Nc2ccc(Cl)cc2)c(O)c2ccccc21 | 39* | 1 | 2 | 9 | -4
COc1ccc(NC(=O)C(c2ccc(Cl)cc2)C(C)C)cn1 (configuration not stated) | 39* | 10 | 3 | 2 | 6
CCc1ccc(N2CCn3c2nc2c3c(=O)n(CCc3ccccc3)c(=O)n2C)cc1 | 3 | -2 | 0 | -8 | 0
CC(C)(C)n1nnnc1C(c1cccnc1)N(Cc1ccccc1)Cc1ccco1 (configuration not stated) | 3 | -4 | -10 | 10 | -1
Cc1cc2c(cc1NC(=O)c1ccccc1C)n(C)c(=O)c(=O)n2C | 0 | -3 | 6 | 17 | 0
COc1ccc(C2CC3(CC(C)(C)NC(SC)=N3)Oc3cc(O)cc(C)c32)cc1 (configuration not stated) | 263* | 3 | 73 | 7 | 0
CC(=O)N1CCCc2cc(S(=O)(=O)N3CCCC(C(=O)Nc4cccc(F)c4)C3)ccc21 (configuration not stated) | 1 | -9 | 13 | 11 | 0
CC1=C(C(=O)Nc2ccc(C)cc2C)C(CC(C)C)n2nc(SCc3ccccc3C)nc2N1 (configuration not stated) | -1 | -2 | -36* | -2 | 1
COc1ccc(CC2(CO)CCN(Cc3cnn(-c4ccc(F)cc4)c3)CC2)cc1 | 47* | -4 | -29 | 1 | 3
Cc1cc(/C=C(\C#N)C(=O)NCc2cccs2)c(C)n1-c1ccc([N+](=O)[O-])cc1 | 4 | -11 | -56* | -4 | 1
COc1ccccc1C(=O)NC(CCSC)C(=O)OC(C)C(N)=O (configuration not stated) | 0 | -1 | 8 | 36* | -1
Cc1ccccc1OCC(=O)Nc1ccccc1C(=O)OCc1cc(=O)n2ccsc2n1 | -1 | 0 | 11 | 0 | -1
O=C(O)c1ccc(NC(=S)N2CCCCC2)cc1 | 0 | -8 | -73* | 0 | 1
CC(C)NC(=O)CSc1nc2ccccc2c(=O)n1Cc1ccc(C(=O)NC(C)C)cc1 | 1 | 1 | 4 | -8 | 0
SMILES | D1 ag | D1 potentiator | D1 antag | TRHR PAM | TRHR agonist
CN(C)/C=C(\C#N)C(=O)N/N=C/c1ccccc1 | 3 | 0 | -31* | 2 | 1
Cc1cc(C)c([N+](=O)[O-])cc1NC(=O)CCSc1ccccc1Cl | 5 | 1 | -35* | -1 | 0
COc1ccc(Nc2nnc(-c3ccc(C)c(S(=O)(=O)N4CCN(C)CC4)c3)c3ccccc23)cc1 | -3 | 0 | -13 | 4 | -1
Oc1ccc(C23CCCC2C2(CCCC2)c2ccc(O)cc2O3)c(O)c1 (configuration not stated) | 152* | . | -8 | 5 | 0
Cc1ccc(-n2c3nc(=O)[nH]c(=O)c-3cc3c(C)nn(-c4ccccc4)c32)cc1C | 4 | 5 | -12 | -1 | -1
Fc1ccc(Nc2ncnc3onc(-c4cccc(Cl)c4)c23)c(F)c1 | -2 | -4 | -45* | -9 | 0
O=C(NCCc1ccccc1)C1CCN(Cc2cc3ccccc3n2Cc2ccccc2)CC1 | 1 | -1 | 5 | 6 | 0
